From paper PMC10163288
Not all results are given here. The true hit rate is not given.

B1: il2ra_site2_3nfp_normal_mot_HHH_b2_00429_000000100_0001_21_37_H_._HHH_b1_08311_0001_0000300035_0000001_0 (protein)
chain: SSSSDEEVERLIEEAEELLRNGNPEEAKRVISRATDLAYEAGDHRLFALLVDLVAVVAHLLSSSS
B2: il2ra_site2_3nfp_normal_mot_HHH_b2_04451_000000238_0001_21_37_H_._HHH_b2_06904_0001_0000300014_0000001_0 (protein)
chain: SSSSSSDEEEIEELLELVEKIDDQLERLQVLLEASKLAAELGDEELAREVLRLFAEIQSSSSSSS
B3: il2ra_site1_3nfp_normal_mot_0eddeacbb14b769e73e254714f31e2f9_0001_af2_000000052_0001_37_51_H_._HHH_b1_00975_af2_0002_0000100004_0000001_0 (protein)
chain: SSSSSDEEELRERVEELLEEAKHVSEEEASRLIEEAYRLVQENGNQELADLIYRVMREMISSSSS
B4: il2ra_site2_3nfp_sap_4_mot_HHH_b2_00168_000000180_0001_1_21_H_._HHH_b2_05578_af2_0001_0000500013_0000001_0_0001 (protein)
chain: SSSSDDVEEYLRAALALAREAIKQGDEELAEKILEMIRKAAEDAKDEEALEEAEELLKLVGSSSS
B5: il2ra_site2_3nfp_normal_mot_HHH_b2_06150_000000217_0001_39_53_H_._HHH_b1_03322_0001_0000100005_0000001_0 (protein)
chain: SSSSDIEERIEELLEEAKELIENGDPERAQEVLQEATHLAYEIRNSELFMRVAELLYLLRSSSSS
B6: il2ra_site1_3nfp_sap_8_mot_HHH_b1_04221_000000040_0001_40_56_H_._16d56542c9725820401ab7c11c235cbe_0001_0001_0000300014_0000001_0_0001 (protein)
chain: SSSSNEAAREATELMREIRRLLKEGNPEEARKLLEELEELAERNNDPVLKWLVRQFEESINSSSS
B7: il2ra_site1_1z92_sap_8_mot_a31c9f16200a66e5ad31ddff700483a3_0001_1_000000069_0001_19_32_H_._HHH_b1_08052_0001_0000300018_0000001_0_0001_af2pred_0001_af2pred (protein)
chain: SSSSEESLRRLAERLVEDAAKLADLSEEQKEELEELAEELIKRGVDPHEIAKELERLADELSSSS
B8: il2ra_site2_3nfp_normal_mot_HHH_b2_00429_000000100_0001_21_37_H_._HHH_b2_03374_0001_0000300044_0000001_0_af2pred_0001_1_af2pred_swapped (protein)
chain: SSSSNHEEFALRAALISLKLAVEAGNEELVRRLYEDAERAAKNANDPEVLEELERVFEEFHSSSS
B9: il2ra_site2_2erj_sap_17_mot_HHH_b2_05720_000000165_0001_1_18_H_._HHH_b2_07625_af2_0001_0000700024_0000001_0_0001 (protein)
chain: SSSSSDEEEREAERITEEIEERIDDPEERLREFFRVAVELLREGDPRTAHILLRLAQEGSSSSSS
B10: il2ra_site2_2erj_sap_24_mot_4428453eb85d3cbdb794fa6b82d21c19_0001_000000044_0001_14_30_H_._HHH_b2_00328_0001_0000300019_0000001_0_0001 (protein)
chain: SSSSDELHRLYELANEILHALSRGDEELVEELLEELEKLAEEADSRVAKENVEALRKHLDSSSSS
B11: il2ra_site1_2b5i_normal_mot_f5ff40796168375b462bec8614a1db4a_0001_1_000000138_0001_53_65_H_._HHH_b1_04161_0001_0000400021_0000001_0_af2pred_dldesign_0_af2pred (protein)
chain: SSSSSLRELVEEIIAEVKRLVAEGKLEEARKLAILALRLARKAEDPELVARVEALLETLESSSSS
B12: il2ra_site2_3nfp_normal_mot_HHH_b2_06150_000000217_0001_39_53_H_._HHH_b2_05434_af2_0001_0000100005_0000001_0 (protein)
chain: SSSSDEEEVEKLLKKAEELRERGNPEEARKLLREATQIAYERRDSELFFLVAEVLFEVLLSSSSS
B13: il2ra_site1_1z92_normal_mot_HHH_b2_00827_000000099_0001_20_37_H_._HHH_eva_0327_af2_0001_0000100007_0000001_0 (protein)
chain: SSEEELEELVEKIREVAEEKGDERLRRALERARFVLRELELGANSERAREIAEEAIKALYKTVVS
B14: il2ra_site1_3nfp_normal_mot_HHH_b1_04049_af2_000000244_0001_42_55_H_._HHH_b1_01786_0001_0000400012_0000001_0_af2pred_0001_af2pred (protein)
chain: SSSSDDKKRIQKLLREIMRLSKEGDEEEAEKLLEEVEELAREAGDPVAELLVELLKKILNSSSSS
B15: il2ra_site1_1z92_normal_mot_1581cc1c700002558836ca695aafbf97_0001_1_af2_000000099_0001_17_32_H_._HHH_b2_05050_0001_0000200017_0000001_0_af2pred_0001_af2pred (protein)
chain: SSSSDEEVERLVEELVEEFNLSEEEEKELRRIARSAEELGADPELVKKALEHFVEFLKRKGSSSS
B16: il2ra_site1_1z92_normal_mot_HHH_b1_04604_af2_000000029_0001_42_56_H_._HHH_b2_03915_0001_0000100005_0000001_0_af2pred_0001_af2pred (protein)
chain: SSSSDAELAAEADELLAEGNPEKVEEVLEEIRRAAEERDSRRLKEILENLEEELRELEEESSSSS
B17: il2ra_site1_2b5i_sap_12_mot_HHH_b2_04463_af2_000000056_0001_43_55_H_._HHH_b2_02114_af2_0001_0000100003_0000001_1_0001 (protein)
chain: SSSSNEAAREARELMEKLDEAFRRGDEELLEELLEEIEEFLKEQDDKFLRLAMEQVREELSSSSS
B18: il2ra_site2_3nfp_normal_mot_HHH_b1_03557_000000106_0001_41_55_H_._HHH_b2_00561_0001_0000400025_0000001_0_af2pred_0001_1_af2pred_swapped (protein)
chain: SSSSSDEEREEVEELLEEAEHIEDEREVFIVLVEAFFLALELRDPELERLVREFLKEFRSSSSSS
B19: il2ra_site1_1z92_normal_mot_HHH_b1_03515_000000289_0001_1_19_H_._HHH_b1_01554_af2_0001_0000200013_0000001_0 (protein)
chain: SSSSSSEHAARAIVKVLVRVARLSEEQEKELQELAEELVKRGYSLLEIIKILDRVAVELSSSSSS

Each binder was assayed against il2ra, P01589 (assay: yeast display titration).
Chain of il2ra, P01589 (P01589 whole entry): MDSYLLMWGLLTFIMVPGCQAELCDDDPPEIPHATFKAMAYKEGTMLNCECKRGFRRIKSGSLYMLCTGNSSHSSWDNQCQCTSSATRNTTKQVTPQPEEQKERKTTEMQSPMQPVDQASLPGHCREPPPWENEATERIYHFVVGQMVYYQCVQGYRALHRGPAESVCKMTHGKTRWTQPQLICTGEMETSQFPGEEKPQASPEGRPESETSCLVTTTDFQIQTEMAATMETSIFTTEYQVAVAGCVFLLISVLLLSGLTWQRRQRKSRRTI

Apparent Kd, inactive:
B1 no binding seen
B2 no binding seen
B3 no binding seen
B4 no binding seen
B5 no binding seen
B6 no binding seen
B7 no binding seen
B8 no binding seen
B9 no binding seen
B10 no binding seen
B11 no binding seen
B12 no binding seen
B13 no binding seen
B14 no binding seen
B15 no binding seen
B16 no binding seen
B17 no binding seen
B18 no binding seen
B19 no binding seen
